From PubChem BioAssay (EPA / NIEHS)
Inconclusive results are not listed. Activity calls are given as the source filed them. The calls were made as follows, unless noted: active = hit-call score of the fitted dose curve at least 0.9, where 1 is the maximum; inactive = score below 0.9.

Columns and labels:
[1] = molecular target: human Retinoid X Receptor beta (RXRb), RXRB (gene 6257) (UniProt P28702); experiment: ATG_RXRb_TRANS: Attagene TRANS-FACTORIAL HepG2 Assay for human Retinoid X Receptor beta (RXRb) (AID 2283013; active = hit-call score of the fitted dose curve at least 0.9, where 1 is the maximum)
human Retinoid X Receptor beta (RXRb), RXRB (gene 6257), sequence (P28702 whole entry, looked up, the tested form may be a part): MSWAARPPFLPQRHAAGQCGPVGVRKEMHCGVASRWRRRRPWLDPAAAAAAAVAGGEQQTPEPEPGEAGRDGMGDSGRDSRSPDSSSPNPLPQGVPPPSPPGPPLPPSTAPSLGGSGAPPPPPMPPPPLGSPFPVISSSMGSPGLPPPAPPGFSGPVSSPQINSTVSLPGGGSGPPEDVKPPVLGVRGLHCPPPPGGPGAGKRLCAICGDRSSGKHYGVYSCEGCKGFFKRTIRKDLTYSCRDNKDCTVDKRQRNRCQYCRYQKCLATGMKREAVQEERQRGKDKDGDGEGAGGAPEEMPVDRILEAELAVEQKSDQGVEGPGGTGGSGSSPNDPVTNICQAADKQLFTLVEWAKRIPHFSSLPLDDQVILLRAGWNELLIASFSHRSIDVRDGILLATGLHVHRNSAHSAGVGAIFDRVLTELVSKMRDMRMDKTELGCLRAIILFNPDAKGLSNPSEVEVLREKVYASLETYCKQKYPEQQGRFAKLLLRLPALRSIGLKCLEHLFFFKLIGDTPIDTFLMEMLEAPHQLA
Outline: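 Chimeric receptor-Gal4 activity was assessed in transiently transfected human HepG2 cells after 24 h exposure. Transcripts from GAL4-UAS reporters were quantified by fluorescent RT-PCR and capillary electrophoresis, with DMSO as negative control and baseline.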

[2] = read-out: E-selectin (Homo sapiens) (UniProt P16581); experiment: BSK_3C_Eselectin: BioMAP Diversity Plus: 3C Assay for Eselectin Biomarker Activity (AID 2283015); settings: primary human endothelial cells (HUVEC); actives raise or lower the signal
Outline: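 HUVEC, 3C stimulation; compound exposure 24 h; E-selectin by ELISA; gain- or loss-of-signal fitted bidirectionally vs DMSO baseline.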

[3] = read-out: Interleukin-1 alpha (IL1a), IL1A (gene 3552); experiment: BSK_BE3C_IL1a: BioMAP Diversity Plus: BE3C Assay for Interleukin-1 alpha (IL1a) Biomarker Activity (AID 2283016); settings: primary human bronchial epithelial cells; actives raise or lower the signal
Outline: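 Signal from IL-1a ELISA, taken 24 h after chemical dosing of human bronchial epithelial cells, is compared with DMSO as baseline using bidirectional curve fitting.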

[4] = read-out: Monocyte Chemoattractant Protein-1 (MCP1), CCL2 (gene 6347); experiment: BSK_3C_MCP1: BioMAP Diversity Plus: 3C Assay for Monocyte Chemoattractant Protein-1 (MCP1) Biomarker Activity (AID 2283017); settings: primary human endothelial cells (HUVEC); actives raise or lower the signal
Outline: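 HUVEC, 3C system; 24 h chemical exposure; MCP-1 by ELISA; bidirectional curve fit vs DMSO baseline.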

[5] = read-out: Monocyte Chemoattractant Protein-1 (MCP1), CCL2 (gene 6347); experiment: BSK_4H_MCP1: BioMAP Diversity Plus: 4H Assay for Monocyte Chemoattractant Protein-1 (MCP1) Biomarker Activity (AID 2283018); settings: primary human endothelial cells (HUVEC); actives raise or lower the signal
Outline: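 Endothelial cells from umbilical vein were treated with test chemical, then after 24 h MCP-1 levels were quantified by ELISA; endpoint values came from bidirectional fitting with DMSO as baseline of activity.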

[6] = read-out: Human Leukocyte Antigen - DR isotype (HLADR), HLA-DRA (gene 3122); experiment: BSK_3C_HLADR: BioMAP Diversity Plus: 3C Assay for Human Leukocyte Antigen - DR isotype (HLADR) Biomarker Activity (AID 2283019); settings: primary human endothelial cells (HUVEC); actives raise or lower the signal
Outline: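 HUVEC, 3C stimulation, 24 h post-dose; HLA-DR by ELISA; bidirectional curve fit vs DMSO baseline; gain or loss of signal scored.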

[7] = molecular target: human Thyroid Receptor alpha (THRa1), THRA (gene 7067) (UniProt P10827); experiment: ATG_THRa1_TRANS: Attagene TRANS-FACTORIAL HepG2 Assay for human Thyroid Receptor alpha (THRa1) (AID 2283014; active = hit-call score of the fitted dose curve at least 0.9, where 1 is the maximum)
human Thyroid Receptor alpha (THRa1), THRA (gene 7067), sequence (P10827 whole entry, looked up, the tested form may be a part): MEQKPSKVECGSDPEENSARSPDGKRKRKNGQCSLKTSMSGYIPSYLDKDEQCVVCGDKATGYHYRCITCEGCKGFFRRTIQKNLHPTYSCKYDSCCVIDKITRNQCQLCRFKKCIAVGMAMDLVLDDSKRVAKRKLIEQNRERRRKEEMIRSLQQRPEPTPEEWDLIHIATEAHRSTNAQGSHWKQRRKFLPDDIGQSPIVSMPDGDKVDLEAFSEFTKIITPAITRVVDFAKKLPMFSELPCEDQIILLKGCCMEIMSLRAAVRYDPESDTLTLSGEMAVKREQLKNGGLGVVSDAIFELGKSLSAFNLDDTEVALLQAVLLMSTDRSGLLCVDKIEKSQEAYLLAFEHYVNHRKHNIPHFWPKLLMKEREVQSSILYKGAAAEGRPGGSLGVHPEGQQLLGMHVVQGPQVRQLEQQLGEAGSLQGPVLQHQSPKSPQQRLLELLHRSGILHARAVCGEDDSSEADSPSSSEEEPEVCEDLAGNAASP
Outline: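 Transient HepG2 transfection, NR-Gal4 chimera driving GAL4-UAS reporters; 24 h compound exposure; total RNA, oligo(dT) RT, PCR, fluorescent primer extension, capillary electrophoresis. Upward direction vs DMSO control.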

[8] = molecular target: Retinoic acid receptor RXR-alpha (Homo sapiens) (UniProt P19793); experiment: ATG_RXRa_TRANS: Attagene TRANS-FACTORIAL HepG2 Assay for human Retinoid X Receptor alpha (RXRa) (AID 2283012; active = hit-call score of the fitted dose curve at least 0.9, where 1 is the maximum)
Retinoic acid receptor RXR-alpha (Homo sapiens), sequence (P19793 whole entry, looked up, the tested form may be a part): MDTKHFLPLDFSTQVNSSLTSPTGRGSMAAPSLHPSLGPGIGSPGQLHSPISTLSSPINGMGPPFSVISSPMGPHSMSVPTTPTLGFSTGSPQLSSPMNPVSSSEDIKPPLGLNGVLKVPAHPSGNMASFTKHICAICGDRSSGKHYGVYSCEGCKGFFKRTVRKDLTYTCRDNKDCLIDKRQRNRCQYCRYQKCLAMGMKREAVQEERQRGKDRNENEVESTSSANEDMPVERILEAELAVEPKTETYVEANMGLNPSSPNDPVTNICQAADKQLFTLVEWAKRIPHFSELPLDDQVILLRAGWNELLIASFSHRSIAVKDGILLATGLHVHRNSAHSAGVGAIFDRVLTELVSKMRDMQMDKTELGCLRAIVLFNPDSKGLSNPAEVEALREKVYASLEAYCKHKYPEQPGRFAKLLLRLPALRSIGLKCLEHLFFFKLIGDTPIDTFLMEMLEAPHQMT
Outline: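 Measures exogenous chimeric NR-GAL4 activity in transfected HepG2 liver cells after 24 h of dosing. Induced reporter mRNA was detected by RT-PCR with capillary electrophoresis, and gain of signal was analysed against DMSO.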

Measured: AC50

E-selectin (Homo sapiens), sequence (P16581 whole entry, looked up): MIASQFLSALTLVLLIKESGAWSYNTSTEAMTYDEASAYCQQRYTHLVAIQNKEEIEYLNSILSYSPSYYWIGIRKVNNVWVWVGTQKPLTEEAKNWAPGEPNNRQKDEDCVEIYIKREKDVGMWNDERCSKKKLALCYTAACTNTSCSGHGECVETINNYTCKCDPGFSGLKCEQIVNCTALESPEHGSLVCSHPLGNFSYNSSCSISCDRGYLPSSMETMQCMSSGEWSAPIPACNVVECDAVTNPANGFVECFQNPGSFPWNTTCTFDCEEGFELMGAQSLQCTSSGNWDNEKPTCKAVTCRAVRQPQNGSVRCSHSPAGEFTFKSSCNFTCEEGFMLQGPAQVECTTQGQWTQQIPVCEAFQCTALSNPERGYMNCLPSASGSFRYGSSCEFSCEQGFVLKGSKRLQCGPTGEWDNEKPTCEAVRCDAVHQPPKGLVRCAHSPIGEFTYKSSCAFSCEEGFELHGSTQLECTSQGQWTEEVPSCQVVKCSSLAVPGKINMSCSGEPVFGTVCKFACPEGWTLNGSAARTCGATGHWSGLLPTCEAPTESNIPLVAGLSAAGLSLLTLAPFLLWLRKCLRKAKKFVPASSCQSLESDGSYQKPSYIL

Cn1cc[nH]c1=S
not listed: [7] | [8]
inactive: all other assays above

OC(Cn1cncn1)(Cn1cncn1)c1ccc(F)cc1F
not listed: [8]
inactive: all other assays above

Nc1ccn([C@@H]2O[C@H](CO)[C@@H](O)[C@@H]2O)c(=O)n1
not listed: [7] | [8]
inactive: all other assays above

C=CCc1cc(S(=O)(=O)c2ccc(O)c(CC=C)c2)ccc1O
active: [2] 20 µM | [3] 21.1 µM | [4] 14.4 µM | [6] 16.3 µM
inactive: [8] | [7] | [5]

OCCOCCOCCO
not listed: [7]
inactive: all other assays above

c1ccc2cc3ccccc3cc2c1
not listed: [1]
inactive: all other assays above

CC(C)c1nnc2ccc(-c3ocnc3-c3cc(F)ccc3F)cn12
active: [4] 1 µM | [6] 0.833 µM
not listed: [7]
inactive: all other assays above

C=CN1CCCC1=O
not listed: [1] | [7]
inactive: all other assays above

CC(C)CC(C)O (stereo unspecified)
inactive: [2] | [3] | [4] | [5] | [6]

O=C(O)c1cccc(C(=O)O)c1
not listed: [1]
inactive: all other assays above

NC(=O)N(O)[C@@H]1COc2cc(OCc3ccccc3)ccc21
inactive: [2] | [3] | [4] | [5] | [6]

NC(=O)N1c2ccccc2C=Cc2ccccc21
not listed: [1]
inactive: all other assays above

CNC(C)=O
not listed: [8]
inactive: all other assays above

OCCNCCO
not listed: [1] | [7]
inactive: all other assays above

COc1cc2c(c(OC)c1OC)-c1ccc(OC)c(=O)cc1[C@@H](NC(C)=O)CC2
active: [6] 1.07 µM
inactive: all other assays above

NC(N)=O
not listed: [7]
inactive: all other assays above

CCCOc1ccc(S(=O)(=O)N2CCN(CC)CC2)cc1-c1nc2c(CC)n(Cc3ccccn3)nc2c(=O)[nH]1
not listed: [7]
inactive: all other assays above

CCCCC(CC)C(=O)OCCOCCOCCOC(=O)C(CC)CCCC (stereo unspecified)
not listed: [1] | [7]
inactive: all other assays above

CC(C)C(=O)Nc1ccc([N+](=O)[O-])c(C(F)(F)F)c1
active: [1] 13.3 µM | [7] 100 µM | [6] 34.1 µM
inactive: all other assays above
